Calls of active or inactive are those of the source. How the source made its calls: active means hit-call score of the fitted dose curve at least 0.9, where 1 is the maximum; inactive means score below 0.9.
read-out: Ezrin (EZR), EZR (gene 7430); assay: LTEA_HepaRG_EZR: Life Technologies and Expression Analysis (LTEA) Assay for Ezrin (EZR) using HepaRG (AID 2283491); conditions: mRNA level, 48 h; actives raise or lower the signal
Method: It is a marker of Cellular remodeling.Data from the assay component LTEA_HepaRG_EZR was analyzed into 1 endpoint. This assay endpoint, LTEA_HepaRG_EZR, was analyzed with bidirectional fitting relative to DMSO as the negative control and baseline of activity. Using a type of inducible reporter, measures of mRNA induction for gain or loss-of-signal activity can be used to understand regulation of transcription factor activity. To generalize the intended target to other relatable targets, this assay endpoint is annotated to the membrane protein intended target family, where the subfamily is Cellular remodeling.
A total of 1060 chemcials from the ToxCast library were tested in eight-point concentration-response experiments. Cell culture and cytotoxicity assays were conducted at Thermo Fisher Scientific's Custom Services facility (Madison, WI). A single lot of human HepaRG cells (Thermo Fisher Scientific, Frederick, MD) was used for the cell culture experiments. 96-well format collagen type I coated plates of human HepaRG cells were prepared using established methods. Briefly, cryopreserved HepaRG cells were thawed, plated at a density of approximately 100,000 cells/well in HepaRG Thaw, Plate, and General Purpose media (HPRG770, Thermo Fisher Scientific), and incubated for 48 hours. 0.5% DMSO was selected as vehicle control to balance the requisite need of DMSO in HepaRG cultures to maintain differentiation (for example, baseline metabolism, proportions of hepatocytes vs. cholangiocytes), while enabling further hepatic receptor pathway activation (for example, PXR and CAR) in response to chemical exposure. 48 hours after plating, the culture medium was replaced with HepaRG Serum-Free Incudtion Media. Cells were exposed to each test chemical in duplicate and maintained in CO2 incubators for another 48 hours. Chemical plates were thawed to room temperature and 200x concentrations of treatment groups were prepared. 8-point conentration-reponse curves were made with the highest exposure at 100 uM, followed by half-log dilutions, all in 0.5% DMSO. Each test plate contained variouse controls, induction positive controls (1mM phenobarbital), cytotoxicity positive controls ([…] aflatoxin B1), vehicle controls (0.5% DMSO), and total lysis controls (0.5% DMSO). Cell morphology images were taken using an Essen IncuCyte FLR automated microscope, with six 96-well plates imaged in about 24 minutes. Images were captured and exported and JPEG files. Spent culture media was transfered to black-well plates for the LDH assay, and remaining media was sorted at -80 C for later use. Cells were treated with RLT buffer and frozen until shipped for gene expression analysis. Total RNA was isolated from the cell suspension in 75 uL of Buffer RLT (Qiagen, Germantown, MD 20874) by Quintiles/Expression Analysis (Durham, NC) using a custom isolation procedure. Total RNA from each plate well was transferred to a preamplification plate. Fluidigm's 96.96 Dynamic ArrayTM (Fluidigm, Amsterdam, the Netherlands) technology was used for gene expression analyses by quantitative reverse transcription polymerase chain reaction (qRT-PCR, performed by Quintiles/Expression Analysis, Durham, NC)89. Standard TaqManTM Assays (Applied Biosystems/ThermoFisher Scientific, Foster City, CA) were used to assess the expression of 93 genes selected based on their selectivity and sensitivity to important hepatic receptors known to be modulated by environmental chemicals; importance in human hepatocyte functionality; and hepatotoxicity. Three "housekeeping" endogenous control genes were also included and used for normalization: actin beta (ACTB), Glyceraldehyde 3 phosphate dehydrogenase (GAPDH) and RNA Polymerase II Subunit A (POLR2A). qRT-PCR was conducted according to the manufacturer's protocol.

Structure (SMILES)	AC50	outcome
C[C@@H]1C[C@@H]([C@H](O)CC2CC(=O)NC(=O)C2)C(=O)[C@@H](C)C1	10.8 µM (active)	–
ClCC(Cl)CCl	–	inactive
CCC(C)(C)c1ccc(O)c(C(C)(C)CC)c1	–	inactive
CCC(=O)C(CC(C)N(C)C)(c1ccccc1)c1ccccc1 (stereo unspecified)	–	inactive
C=C(C)C(=O)[O][Sn]([CH2]CCC)([CH2]CCC)[CH2]CCC	93.5 µM (active)	–
C=CC(=O)OCCCCCC(C)C	–	inactive
CC(=O)[O][Hg][c]1ccccc1	–	inactive
O=C(O)C(F)(F)C(F)(F)C(F)(F)C(F)(F)C(F)(F)C(F)(F)F	–	inactive
CCOP(=S)(OCC)SCSP(=S)(OCC)OCC	–	inactive
CN(C)N=O	–	inactive
O=C1C2(Cl)C3(Cl)C4(Cl)C(Cl)(Cl)C5(Cl)C3(Cl)C1(Cl)C5(Cl)C24Cl (stereo unspecified)	91.3 µM (active)	–
CC(C)(OO)c1ccccc1	–	inactive
CC(C)(c1ccccc1)c1ccc(O)c(C(C)(C)c2ccccc2)c1	–	inactive
CCOP(=S)(OCC)Oc1nc(Cl)c(Cl)cc1Cl	–	inactive
CC(C)(C)CC(C)(C)c1ccc(O)cc1	–	inactive
NC(=O)O	–	inactive

Structure (SMILES)	AC50	outcome
C[C@]12CCC(=O)C[C@@H]1CC[C@@H]1[C@@H]2CC[C@]2(C)[C@@H](O)CC[C@@H]12	–	inactive
CCCCCCCCc1ccc(O)cc1	–	inactive
O=C(O)C(F)(F)C(F)(F)C(F)(F)C(F)(F)C(F)(F)C(F)(F)C(F)(F)C(F)(F)C(F)(F)C(F)(F)F	–	inactive
CCN1CCC2(CC1)COc1cc3c(cc12)N(C(=O)c1ccc(-c2ccc(-c4nnc(C)o4)cc2C)cc1)CC3	–	inactive
O=[N+]([O-])c1ccc(O)c([N+](=O)[O-])c1	–	inactive
CC(C)(C)c1cc(O)ccc1O	–	inactive
Oc1cccc2cccnc12	–	inactive
Cc1ccccc1N	–	inactive
O=C(Nc1ccc2[nH]ccc2c1)c1cc2cc(F)ccc2n1Cc1cccc(F)c1	9.92 µM (active)	–
ClC1(Cl)C2(Cl)C3(Cl)C4(Cl)C(Cl)(Cl)C5(Cl)C3(Cl)C1(Cl)C5(Cl)C24Cl (stereo unspecified)	–	inactive
COc1cc(-c2ccc(N)c(OC)c2)ccc1N	–	inactive
O=C(O)C(Cl)(Cl)Cl	–	inactive
O=c1[nH]c(=O)[nH]c(=O)[nH]1	–	inactive
Cn1sc(Cl)cc1=O	–	inactive
CC12CC1(C)C(=O)N(c1cc(Cl)cc(Cl)c1)C2=O (stereo unspecified)	–	inactive
